Data on five compounds can be found in PubChem BioAssay.

Molecules are shown by their SMILES. Activity calls are given as the source filed them.

For one experiment, the target named is Albumin (Bos taurus) (UniProt P02769). Description: compounds binding labelled BSA control protein – biochemical, small-molecule microarray, Alexa647 label, 635/667 nm fluorescence, artefact control for SMM control protein annotation, profiling panel (AID 1118).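 Further: score merges 667 nm emission intensity and signal-to-noise per printed compound spot.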 To be noted: BSA-A647 binding, fluorescence 635 nm, higher = more signal.
Sequence of Albumin (Bos taurus) (P02769 whole entry, looked up): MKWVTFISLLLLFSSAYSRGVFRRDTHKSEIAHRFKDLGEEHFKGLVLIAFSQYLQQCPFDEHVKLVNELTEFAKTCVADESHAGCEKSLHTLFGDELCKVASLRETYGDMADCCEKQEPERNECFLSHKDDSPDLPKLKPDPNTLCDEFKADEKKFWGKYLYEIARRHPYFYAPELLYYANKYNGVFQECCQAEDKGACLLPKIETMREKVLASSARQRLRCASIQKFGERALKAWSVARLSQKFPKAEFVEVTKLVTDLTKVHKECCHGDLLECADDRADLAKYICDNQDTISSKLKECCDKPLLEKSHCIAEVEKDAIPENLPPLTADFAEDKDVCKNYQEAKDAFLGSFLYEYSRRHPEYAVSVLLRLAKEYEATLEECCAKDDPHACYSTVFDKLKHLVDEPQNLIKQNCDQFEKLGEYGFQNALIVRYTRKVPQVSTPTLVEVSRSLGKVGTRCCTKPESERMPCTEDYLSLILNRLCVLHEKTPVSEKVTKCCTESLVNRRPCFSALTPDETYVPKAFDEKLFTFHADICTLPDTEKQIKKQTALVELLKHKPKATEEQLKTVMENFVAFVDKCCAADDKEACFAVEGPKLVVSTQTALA
Experiment [1] in a line: probe aXIP binding to arrayed compounds – biochemical, NeuroSMM set, 635/667 nm fluorescence, primary screen (AID 1119).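 Further: probe is the protein aXip251-270 applied at 1 µg/mL to compound-printed slides; binding of probe to printed compounds measured as 667 nm fluorescence plus signal to noise.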 To be noted: small-molecule microarray, higher = more signal, called active from +8 up or from −8 down.
A short description of experiment [2]: probe aNOTCH3 binding on compound microarray – biochemical, small-molecule microarray, 635/667 nm fluorescence, primary screen (AID 1120).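 Further: probe is a biotin-tagged antibody raised against NOTCH3 rather than NOTCH3 protein; score merges spot fluorescence near 667 nm with spot signal to noise.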 Particulars: higher = more signal.
Experiment [3] can be described thus: probe aNOTCH2 binding on compound microarray – biochemical, small-molecule microarray, 635/667 nm fluorescence, primary screen (AID 1121).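 Further: score merges feature fluorescence read at 667 nm with its signal to noise.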 Particulars: higher = more signal.
Experiment [4] has as its target Carbonic anhydrase 2 (Homo sapiens) (UniProt P00918). Put plainly: compounds binding carbonic anhydrase 2 – biochemical, small-molecule microarray, Alexa647-labelled CAII, profiling panel (AID 1122). To be noted: CAII-A647 binding fluorescence, higher = more signal.
A short description of experiment [5]: COS7 lysate on small-molecule microarray, probe aHis, 635 nm (AID 1123).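 Further: z-score combines 667nm fluorescence intensity with signal-to-noise per printed compound spot.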 Particulars: COS7 cell lysate, fluorescence, higher = more signal.
A short description of experiment [6]: probe aLAP1 signal on lysate-treated microarray – cell lysate, small-molecule microarray, COS7 lysate, primary screen (AID 1124).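 Further: lysate comes from COS7 cells expressing LAP1 and is applied at 0.3 µg/mL; score merges spot fluorescence near 667 nm with signal-to-noise over triplicate slides.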 To be noted: probe aLAP1, fluorescence, higher = more signal.
The subject of a further experiment is Sam68 (KHDRBS1). Put plainly: compounds binding KHDRBS1 protein – biochemical, small-molecule microarray, 635 nm fluorescence, primary screen (AID 1125).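 Further: score merges 667 nm channel intensity with signal to noise over triplicate slides.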 Particulars: higher = more signal.
Experiment [7] has as its system Chordin-like protein 2 (CHRDL2). Description: compounds binding chordin-like 2 – biochemical, small-molecule microarray, 635 nm fluorescence, primary screen (AID 1126).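 Further: printed compound slides probed with Chrdl2 protein at 4 µg/mL for 1 h at 4 C; score merges 667 nm emission intensity with signal to noise over three replicate slides.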 To be noted: fluorescence 635 nm, higher = more signal.
In experiment [8] the target is Concanavalin-A (Canavalia ensiformis) (UniProt P02866). Put plainly: compounds binding concanavalin A lectin – biochemical, small-molecule microarray, Alexa647 label, 635 nm, artefact control for SMM control protein annotation, primary screen (AID 1127).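 Further: z combines 667 nm emission intensity with signal-to-noise across three replicate slides.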 To be noted: ConA-A647 binding fluorescence, higher = more signal.
Sequence of Concanavalin-A (Canavalia ensiformis) (P02866 whole entry, looked up): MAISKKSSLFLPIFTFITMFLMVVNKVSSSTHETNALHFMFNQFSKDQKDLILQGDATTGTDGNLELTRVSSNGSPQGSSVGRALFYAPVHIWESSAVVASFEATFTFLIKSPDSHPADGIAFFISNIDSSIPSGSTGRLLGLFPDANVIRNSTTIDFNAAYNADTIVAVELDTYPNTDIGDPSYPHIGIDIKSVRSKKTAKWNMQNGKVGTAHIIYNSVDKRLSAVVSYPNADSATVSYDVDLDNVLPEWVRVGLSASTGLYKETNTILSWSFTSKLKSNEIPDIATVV
Experiment [9] is described as follows: compounds binding Alexa647 anti-His antibody – biochemical, small-molecule microarray, 635 nm fluorescence, artefact control for SMM control protein annotation, primary screen (AID 1128).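 Further: score merges feature fluorescence with signal-to-noise for each printed compound spot.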 Particulars: higher = more signal.
In experiment [10] the test system is Human papillomavirus type 1a E7 protein (residues 1-88). Put plainly: HPV1a E7 small-molecule binders, primary screen, biochemical, small-molecule microarray, residues 1-88, 635 nm (AID 1129). To be noted: small-molecule microarray binding, fluorescence 635 nm; higher = more signal.
The target of experiment [11] is Focal adhesion kinase 1 (Homo sapiens) (UniProt Q05397). Put plainly: PTK2 protein binding on printed compound slides – biochemical, small-molecule microarray, 635/667 nm fluorescence, BSA, DTT, primary screen (AID 1130).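 Further: composite of spot emission at 667 nm and signal to noise over triplicate slides.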 Particulars: 635 nm fluorescence, higher = more signal.
Sequence of Focal adhesion kinase 1 (Homo sapiens) (Q05397 whole entry, looked up): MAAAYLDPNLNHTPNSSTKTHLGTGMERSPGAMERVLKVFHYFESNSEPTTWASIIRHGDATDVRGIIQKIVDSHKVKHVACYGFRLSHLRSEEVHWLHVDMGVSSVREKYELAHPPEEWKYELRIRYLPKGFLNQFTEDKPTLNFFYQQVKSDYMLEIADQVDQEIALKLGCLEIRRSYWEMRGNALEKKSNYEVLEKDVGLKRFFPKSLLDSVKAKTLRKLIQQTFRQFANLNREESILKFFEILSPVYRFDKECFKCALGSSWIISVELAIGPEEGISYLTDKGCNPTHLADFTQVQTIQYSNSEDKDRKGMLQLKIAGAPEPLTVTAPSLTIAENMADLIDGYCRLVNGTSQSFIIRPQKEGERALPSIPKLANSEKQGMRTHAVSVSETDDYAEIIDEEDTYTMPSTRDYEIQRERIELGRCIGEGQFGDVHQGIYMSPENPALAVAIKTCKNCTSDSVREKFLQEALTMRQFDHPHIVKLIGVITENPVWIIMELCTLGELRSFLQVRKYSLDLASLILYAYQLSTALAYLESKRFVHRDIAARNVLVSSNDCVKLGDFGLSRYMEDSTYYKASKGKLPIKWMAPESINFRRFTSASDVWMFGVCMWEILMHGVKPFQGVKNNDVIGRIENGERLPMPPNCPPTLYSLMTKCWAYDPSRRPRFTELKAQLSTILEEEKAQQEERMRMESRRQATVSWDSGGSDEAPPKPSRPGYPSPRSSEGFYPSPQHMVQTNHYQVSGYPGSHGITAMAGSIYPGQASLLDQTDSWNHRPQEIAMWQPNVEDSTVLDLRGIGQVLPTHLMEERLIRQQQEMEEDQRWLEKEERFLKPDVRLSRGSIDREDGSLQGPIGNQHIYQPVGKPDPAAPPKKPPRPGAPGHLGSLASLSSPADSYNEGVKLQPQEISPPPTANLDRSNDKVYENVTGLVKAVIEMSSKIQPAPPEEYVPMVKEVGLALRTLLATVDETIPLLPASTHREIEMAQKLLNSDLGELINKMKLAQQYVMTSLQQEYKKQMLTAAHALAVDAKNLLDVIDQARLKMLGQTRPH
Experiment [12] relates to Fibrinogen (Alexa647-labelled). Put plainly: Alexa647-fibrinogen binding to printed small molecules – biochemical, small-molecule microarray, 635/667 nm fluorescence, artefact control for SMM control-protein annotation, profiling panel (AID 1131).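 Further: z-score merges 667 nm fluorescence with per-spot signal-to-noise over triplicate slides.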 To be noted: fibrinogen-A647 binding fluorescence, higher = more signal.
The target in experiment [13] is Follistatin (Homo sapiens) (UniProt P19883). Put plainly: FST protein binding to printed compounds – biochemical, small-molecule microarray, 635/667 nm fluorescence, primary screen (AID 1132). To be noted: 635 nm fluorescence, higher = more signal.
Sequence of Follistatin (Homo sapiens) (P19883 whole entry, looked up): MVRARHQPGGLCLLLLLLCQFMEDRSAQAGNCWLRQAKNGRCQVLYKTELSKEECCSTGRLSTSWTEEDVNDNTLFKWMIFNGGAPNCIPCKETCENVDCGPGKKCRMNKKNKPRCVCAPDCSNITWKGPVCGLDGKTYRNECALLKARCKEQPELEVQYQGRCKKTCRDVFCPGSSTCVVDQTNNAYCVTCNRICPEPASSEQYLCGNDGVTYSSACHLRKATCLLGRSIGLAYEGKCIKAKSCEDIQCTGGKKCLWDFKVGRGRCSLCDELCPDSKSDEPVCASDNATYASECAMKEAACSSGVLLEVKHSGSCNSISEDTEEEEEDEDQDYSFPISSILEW
Experiment [14] addresses Fibroblast growth factor 2 (Homo sapiens) (UniProt P09038). Description: basic fibroblast growth factor binding to printed compounds – biochemical, small-molecule microarray, 635/667 nm fluorescence, primary screen (AID 1133). Particulars: FGF2, fluorescence 635/667, higher = more signal.
Experiment [15] can be described thus: JC-1 mitochondrial potential readout, lung cancer cells – cell-based, A549, JC-1 fluorescence, basal, 24 h, 100 nL, profiling panel (AID 1138).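 Further: A549 lung adenocarcinoma cells under basal conditions with no added stimulus; test concentration not given here.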 Particulars: higher = more signal.
Another experiment concerns Lefty1. Description: Lefty1 protein binding to printed compounds – biochemical, small-molecule microarray, 635/667 nm fluorescence, primary screen (AID 1139). To be noted: fluorescence 635/667, higher = more signal.
The subject of experiment [16] is wheat germ agglutinin (Triticum aestivum), Alexa647-labelled. Put plainly: Alexa647-WGA lectin binding to printed small molecules – biochemical, small-molecule microarray, 635/667 nm fluorescence, artefact control for SMM control-protein annotation, profiling panel (AID 1140).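 Further: score merges 667 nm feature emission with signal to noise over triplicate slides.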 To be noted: WGA-A647 binding, 635 nm fluorescence, higher = more signal.
The target in experiment [17] is Luciferin 4-monooxygenase (Photinus pyralis) (UniProt P08659). Put plainly: inhibition of purified Photinus pyralis luciferase – biochemical, luminescence, purified enzyme, 2006 set, primary screen (AID 1141).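 Further: cell-free assay with purified firefly luciferase at 100 ng per well in PBS; test concentration not given here.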 To be noted: purified firefly luciferase, SteadyGlo luminescence, 30 min; higher = more signal, called active from +8 up or from −8 down.
Sequence of Luciferin 4-monooxygenase (Photinus pyralis) (P08659 whole entry, looked up): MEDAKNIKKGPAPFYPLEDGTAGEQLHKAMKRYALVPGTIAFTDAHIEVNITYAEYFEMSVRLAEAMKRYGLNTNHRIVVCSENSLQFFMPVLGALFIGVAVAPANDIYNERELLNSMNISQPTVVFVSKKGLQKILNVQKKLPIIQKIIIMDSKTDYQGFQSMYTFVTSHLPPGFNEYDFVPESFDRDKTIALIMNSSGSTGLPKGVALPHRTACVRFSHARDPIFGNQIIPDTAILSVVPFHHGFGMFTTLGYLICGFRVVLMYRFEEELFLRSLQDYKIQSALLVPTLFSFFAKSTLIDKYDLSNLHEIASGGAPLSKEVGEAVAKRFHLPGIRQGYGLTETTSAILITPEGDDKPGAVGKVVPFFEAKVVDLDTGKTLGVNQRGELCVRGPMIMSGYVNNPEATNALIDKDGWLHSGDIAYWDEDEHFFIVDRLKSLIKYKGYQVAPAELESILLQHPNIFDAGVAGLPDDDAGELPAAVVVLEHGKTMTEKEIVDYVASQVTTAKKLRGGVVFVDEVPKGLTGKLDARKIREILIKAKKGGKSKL

Sequence of Fibroblast growth factor 2 (Homo sapiens) (P09038 whole entry, looked up): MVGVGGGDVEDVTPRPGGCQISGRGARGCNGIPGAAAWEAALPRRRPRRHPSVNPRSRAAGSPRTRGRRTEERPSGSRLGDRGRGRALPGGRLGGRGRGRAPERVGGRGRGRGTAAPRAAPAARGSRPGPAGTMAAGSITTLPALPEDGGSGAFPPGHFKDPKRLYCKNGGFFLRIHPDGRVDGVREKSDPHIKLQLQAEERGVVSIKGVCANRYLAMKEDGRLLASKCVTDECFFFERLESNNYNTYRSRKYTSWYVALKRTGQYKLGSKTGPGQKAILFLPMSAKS

For `COc1ccc([Si](C)(C)[C@@H]2[C@@H](CCO)O[C@]3(C(=O)N(Cc4cccc(N5CCCCC5=O)c4)c4ccccc43)[C@H]2C)cc1`, the composite z-score in the experiment with Albumin (Bos taurus) is 0.532; in [2], 0.134; in experiment [3], -0.123; in experiment [4], 0.361; in experiment [5], 1.06; in experiment [6] it was 0.0492. Also, the composite z-score amounted to 1.29 in the experiment on Sam68 (KHDRBS1); 0.128 in experiment [7]; 0.961 in experiment [8]; 0.49 in experiment [9]; 1.17 in experiment [10]; 0.0366 in experiment [11]. In addition, the composite z-score came to 0.825 in experiment [12]; 1.01 in experiment [13]; 0.885 in experiment [14]; 0.883 with Lefty1; 0.746 in [16]. Besides, in experiment [1], the composite Z-score was 0.6 (inactive). The z-score in experiment [15] was -0.425; in experiment [17], -0.724 (inactive).
For the compound `CC(C)CNC(=O)[C@@]1(C)c2ccccc2C(=O)N(C(C)C)[C@H]1c1ccc(CO)cc1`, the composite z-score is -1.44 with Albumin (Bos taurus); -0.146 in [2]; -0.132 in [3]; 0.903 in experiment [4]; -0.445 in experiment [5]; -0.121 in experiment [6]. Also, the composite z-score in the experiment on Sam68 (KHDRBS1) is -1.06; in experiment [7], -1.02; in [8], -2; in experiment [9], -0.105; in [10], -1.79; in [11], 0.175. Besides, the composite z-score was -1.07 in [12]; -0.0856 in [13]; -0.379 in experiment [14]; -0.353 in the experiment with Lefty1; -0.148 in [16]. Besides, in [1], the composite Z-score was -0.0662 (inactive). The z-score in experiment [15] is -0.265; in [17], 0.691 (inactive).
As for `CN(C)CCCC[C@@H]1NC(=O)[C@@H]2C[C@H](C(=O)NCCCCCCN)[C@H](c3ccc(O)cc3)N2C1=O`, the composite z-score with Albumin (Bos taurus) is -0.254; in experiment [2] it was 0.575; in experiment [3], 0.271; in experiment [4], 0.674; in [5], 1.81; in [6], 0.821. For the same compound, the composite z-score in the experiment with Sam68 (KHDRBS1) amounted to 1.31; in [7], 0.808; in [8], 0.616; in [9], 0.297; in experiment [10], 1.19; in experiment [11], 1.55. The composite z-score was 0.763 in [12]; 1.35 in experiment [13]; 0.787 in experiment [14]; 0.829 in the experiment on Lefty1; 0.998 in [16]. Moreover, the composite Z-score in experiment [1] was 0.142 (inactive). The z-score is -0.729 in experiment [15] and 0.37 (inactive) in [17].
`C=CCC(OC(C)=O)[C@@H]1[C@@H](N(Cc2ccc(-c3ccccc3)cc2)C(=O)c2ccc(C)cc2)c2cc(OCCCO)ccc2N1C(=O)c1ccc2ccccc2n1` (stereo not given in full): the composite z-score was -0.361 in the experiment with Albumin (Bos taurus); 0.246 in [2]; -0.0134 in [3]; 0.0144 in [4]; 0.249 in [5]; -0.446 in [6]. Besides, the composite z-score was -0.44 with Sam68 (KHDRBS1); 0.0539 in [7]; -1.78 in [8]; -0.512 in [9]; -0.0119 in [10]; -0.0203 in [11]. Besides, the composite z-score was -0.459 in experiment [12]; 0.0869 in experiment [13]; -0.006 in experiment [14]; -0.135 with Lefty1; -0.0101 in experiment [16]. Further, the composite Z-score in experiment [1] is -0.181 (inactive). The z-score in experiment [15] is 3.18; in [17], -1.9 (inactive).
With `CCOC(=O)C1=C[C@@H](C(C)(C)C)N(S(=O)(=O)c2ccc(C)cc2)[C@H]1c1ccc(Cl)c(Cl)c1`, the composite z-score came to 0.867 with Albumin (Bos taurus); 0.163 in experiment [2]; 0.0601 in experiment [3]; 0.497 in [4]; 1.79 in experiment [5]; 1.03 in experiment [6]. The composite z-score is 1.3 in the experiment on Sam68 (KHDRBS1); 0.185 in experiment [7]; 1.16 in [8]; 0.978 in [9]; 1.21 in experiment [10]; 0.606 in experiment [11]. For the same compound, the composite z-score is 0.968 in experiment [12]; 0.654 in [13]; 0.202 in experiment [14]; 0.495 with Lefty1; 0.945 in experiment [16]. The composite Z-score in experiment [1] was -0.179 (inactive). Also, the z-score in [15] is 3.07; in experiment [17] it was 1.34 (inactive).
